Test results reported in the supplement of paper PMC8728848.
Only a selection was taken, and the strongest signals are over-represented in it overall.

Columns and labels:
Test in all cases: glycan array binding signal (z-score within array); higher = stronger binding
Settings in all cases: glycan notation: IUPAC condensed, linker removed
[1] = target: Fuc(a1-2)[Gal(a1-3)]Gal(b1-4)GlcNAc(b1-2)Man(a1-3)[Fuc(a1-2)[Gal(a1-3)]Gal(b1-4)GlcNAc(b1-2)Man(a1-6)]Man(b1-4)GlcNAc(b1-4)GlcNAc
Method in brief: (§1)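 The binding signal is a Z-score computed within each array. Data were drawn from 3228 arrays in the Consortium for Functional Glycomics database, restricted to those with a known protein sequence. Scores were averaged over arrays of the same protein sequence at different concentrations or buffers, and over linkers, and negative values can be taken as non-binding.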

[2] = target: Fuc(a1-2)[Gal(a1-3)]Gal(b1-4)[Fuc(a1-3)]Glc
Method in brief: as §1

[3] = target: Fuc(a1-2)[GalNAc(a1-3)]Gal(b1-4)[Fuc(a1-3)]GlcNAc(b1-3)GalNAc
Method in brief: as §1

[4] = target: Fuc(a1-3)GlcNAc
Method in brief: as §1

[5] = target: Gal(b1-3)GlcNAc(b1-3)Gal(b1-4)GlcNAc(b1-6)[Gal(b1-3)GlcNAc(b1-3)]Gal(b1-4)Glc
Method in brief: as §1

[6] = target: Gal(b1-4)GlcNAc(b1-2)[Gal(b1-4)GlcNAc(b1-4)]Man(a1-3)[Gal(b1-4)GlcNAc(b1-2)[Gal(b1-4)GlcNAc(b1-6)]Man(a1-6)]Man(b1-4)GlcNAc(b1-4)GlcNAc
Method in brief: as §1

[7] = target: Gal(b1-4)GlcNAc(b1-3)[Gal(b1-4)GlcNAc(b1-6)]GalNAc
Method in brief: as §1

[8] = target: Gal(b1-4)GlcNAc(b1-3)[GlcNAc(b1-6)]Gal(b1-4)GlcNAc
Method in brief: as §1

[9] = target: GalNAc(b1-3)GalNAc
Method in brief: as §1

[10] = target: GlcNAc(a1-4)Gal(b1-4)GlcNAc(b1-3)Gal(b1-4)GlcNAc
Method in brief: as §1

[11] = target: GlcNAc(b1-2)[GlcNAc(b1-4)]Man(a1-3)[GlcNAc(b1-2)Man(a1-6)]Man(b1-4)GlcNAc(b1-4)GlcNAc
Method in brief: as §1

[12] = target: GlcNAc(b1-2)[GlcNAc(b1-6)]Man(a1-6)[GlcNAc(b1-2)Man(a1-3)]Man(b1-4)GlcNAc(b1-4)GlcNAc
Method in brief: as §1

[13] = target: GlcNAc(b1-4)GlcNAc
Method in brief: as §1

[14] = target: GlcNAc(b1-4)GlcNAc(b1-4)GlcNAc(b1-4)GlcNAc(b1-4)GlcNAc(b1-4)GlcNAc
Method in brief: as §1

[15] = target: GlcNAc(b1-6)Gal(b1-4)GlcNAc
Method in brief: as §1

[16] = target: GlcNAc6S(b1-3)Gal(b1-4)GlcNAc
Method in brief: as §1

[17] = target: Kdn(a2-3)Gal(b1-4)Glc
Method in brief: as §1

[18] = target: Man(a1-2)Man(a1-2)Man(a1-3)Man
Method in brief: as §1

[19] = target: Man(a1-2)Man(a1-2)Man(a1-6)[Man(a1-3)]Man
Method in brief: as §1

[20] = target: Man(a1-2)Man(a1-3)[Man(a1-2)Man(a1-6)]Man(a1-6)[Man(a1-2)Man(a1-2)Man(a1-3)]Man
Method in brief: as §1

[21] = target: Man(a1-2)Man(a1-3)[Man(a1-2)Man(a1-6)]Man(a1-6)[Man(a1-2)Man(a1-2)Man(a1-3)]Man(b1-4)GlcNAc(b1-4)GlcNAc
Method in brief: as §1

[22] = target: Man(a1-2)Man(a1-3)[Man(a1-6)]Man(a1-6)[Man(a1-2)Man(a1-3)]Man(b1-4)GlcNAc(b1-4)GlcNAc
Method in brief: as §1

[23] = target: Man(a1-2)Man(a1-6)[Man(a1-3)]Man(a1-6)[Man(a1-2)Man(a1-2)Man(a1-3)]Man
Method in brief: as §1

[24] = target: Man(a1-2)Man(a1-6)[Man(a1-3)]Man(a1-6)[Man(a1-2)Man(a1-2)Man(a1-3)]Man(b1-4)GlcNAc(b1-4)GlcNAc
Method in brief: as §1

[25] = target: Man(a1-3)[Man(a1-6)]Man
Method in brief: as §1

[26] = target: Man(a1-3)[Man(a1-6)]Man(a1-6)[Man(a1-2)Man(a1-3)]Man(b1-4)GlcNAc(b1-4)GlcNAc
Method in brief: as §1

[27] = target: Neu5Ac(a2-3)Gal(b1-3)GlcNAc6S
Method in brief: as §1

[28] = target: Neu5Ac(a2-3)Gal(b1-4)GlcNAc(b1-3)Gal(b1-4)GlcNAc
Method in brief: as §1

[29] = target: Neu5Ac(a2-3)Gal(b1-4)[Fuc(a1-3)]GlcNAc
Method in brief: as §1

[30] = target: Neu5Ac(a2-3)GalNAc
Method in brief: as §1

[31] = target: Neu5Ac(a2-3)[GalNAc(b1-4)]Gal(b1-4)Glc
Method in brief: as §1

[32] = target: Neu5Ac(a2-6)Gal(b1-4)GlcNAc(b1-3)Gal(b1-3)GlcNAc
Method in brief: as §1

[33] = target: Neu5Ac(a2-6)Gal(b1-4)GlcNAc(b1-3)Gal(b1-4)GlcNAc
Method in brief: as §1

[34] = target: Neu5Ac(a2-6)Gal(b1-4)GlcNAc(b1-3)Gal(b1-4)[Fuc(a1-3)]GlcNAc(b1-3)Gal(b1-4)[Fuc(a1-3)]GlcNAc
Method in brief: as §1

[35] = target: Neu5Ac(a2-8)Neu5Ac(a2-3)[Gal(b1-3)GalNAc(b1-4)]Gal(b1-4)Glc
Method in brief: as §1

[36] = target: Neu5Ac(a2-8)Neu5Ac(a2-8)Neu5Ac(a2-3)[GalNAc(b1-4)]Gal(b1-4)Glc
Method in brief: as §1

[37] = target: Neu5Gc(a2-6)GalNAc
Method in brief: as §1

[38] = target: Neu5Gc(b2-6)Gal(b1-4)GlcNAc
Method in brief: as §1

[39] = target: Fuc(a1-2)[Gal(a1-3)]Gal(b1-4)GlcNAc
Method in brief: as §1

[40] = target: Gal(a1-4)Gal(b1-4)GlcNAc
Method in brief: as §1

[41] = target: Gal(b1-3)GalNAc(b1-4)Gal(b1-4)Glc
Method in brief: as §1

[42] = target: Gal(b1-3)[Neu5Ac(a2-6)]GalNAc
Method in brief: as §1

[43] = target: Gal(b1-4)GlcNAc(b1-3)Gal(b1-4)GlcNAc
Method in brief: as §1

[44] = target: Gal3S(b1-4)GlcNAc
Method in brief: as §1

[45] = target: GalNAc(a1-3)Gal
Method in brief: as §1

[46] = target: GlcNAc(b1-3)Gal
Method in brief: as §1

[47] = target: Kdn(a2-3)Gal(b1-4)GlcNAc
Method in brief: as §1

[48] = target: Man(a1-2)Man(a1-3)[Man(a1-2)Man(a1-6)]Man(a1-6)[Man(a1-3)[Man(a1-6)]Man(a1-6)]Man(b1-4)GlcNAc(b1-4)GlcNAc
Method in brief: as §1

[49] = target: Neu5Ac(a2-3)Gal(b1-3)[Neu5Ac(a2-3)Gal(b1-4)]GlcNAc
Method in brief: as §1

[50] = target: Neu5Ac(a2-8)Neu5Ac
Method in brief: as §1

[51] = target: Neu5Ac(a2-8)Neu5Ac(a2-3)[GalNAc(b1-4)]Gal(b1-4)Glc
Method in brief: as §1

[52] = target: Neu5Gc(a2-3)Gal(b1-3)GlcNAc
Method in brief: as §1

B1: CVN (Nostoc ellipsosporum), P81180 (protein)
chain: LGKFSQTCYNSAIQGSVLTSTCERTNGGYNTSSIDLNSVIENVDGSLKWQPSNFIETCRNTQLAGSSELAAECKTRAQQFVSTKINLDDHIANIDGTLKYE
glycan array binding signal (z-score) [1]: 0.048
glycan array binding signal (z-score) [2]: -0.107
glycan array binding signal (z-score) [3]: 0.522
glycan array binding signal (z-score) [4]: -0.306
glycan array binding signal (z-score) [5]: -0.301
glycan array binding signal (z-score) [6]: 5.21
glycan array binding signal (z-score) [7]: -0.095
glycan array binding signal (z-score) [8]: -0.306
glycan array binding signal (z-score) [9]: -0.306
glycan array binding signal (z-score) [10]: -0.203
glycan array binding signal (z-score) [11]: 0.024
glycan array binding signal (z-score) [12]: -0.3
glycan array binding signal (z-score) [13]: -0.301
glycan array binding signal (z-score) [14]: -0.306
glycan array binding signal (z-score) [15]: -0.302
glycan array binding signal (z-score) [16]: -0.222
glycan array binding signal (z-score) [17]: -0.296
glycan array binding signal (z-score) [18]: 5.16
glycan array binding signal (z-score) [19]: 5.83
glycan array binding signal (z-score) [20]: 7.15
glycan array binding signal (z-score) [21]: 5.21
glycan array binding signal (z-score) [22]: 5.58
glycan array binding signal (z-score) [23]: 7.23
glycan array binding signal (z-score) [24]: 6.39
glycan array binding signal (z-score) [25]: -0.299
glycan array binding signal (z-score) [26]: 4.22
glycan array binding signal (z-score) [27]: -0.304
glycan array binding signal (z-score) [28]: -0.3
glycan array binding signal (z-score) [29]: -0.268
glycan array binding signal (z-score) [30]: -0.303
glycan array binding signal (z-score) [31]: -0.305
glycan array binding signal (z-score) [32]: -0.302
glycan array binding signal (z-score) [33]: -0.284
glycan array binding signal (z-score) [34]: 0.537
glycan array binding signal (z-score) [35]: -0.246
glycan array binding signal (z-score) [36]: -0.237
glycan array binding signal (z-score) [37]: -0.308
glycan array binding signal (z-score) [38]: -0.306

B2: IRP60A (Homo sapiens), Q9UGN4 (protein)
chain: MWLPWALLLLWVPGCFALSKCRTVAGPVGGSLSVQCPYEKEHRTLNKYWCRPPQIFLCDKIVETKGSAGKRNGRVSIRDSPANLSFTVTLENLTEEDAGTYWCGVDTPWLRDFHDPVVEVEVSVFPASTSMTPASITAAKTSTITTAFPPVSSTTLFAVGATHSASIQEETEEVVNSQLPLLLSLLALLLLLLVGASLLAWRMFQKWIKAGDHSELSQNPKQAATQSELHYANLELLMWPLQEKPAPPREVEVEYSTVASPREELHYASVVFDSNTNRIAAQRPREEEPDSDYSVIRKT
glycan array binding signal (z-score) [39]: -0.266
glycan array binding signal (z-score) [40]: -0.116
glycan array binding signal (z-score) [41]: -0.487
glycan array binding signal (z-score) [42]: -0.296
glycan array binding signal (z-score) [43]: -0.308
glycan array binding signal (z-score) [44]: 0.268
glycan array binding signal (z-score) [45]: 6.44
glycan array binding signal (z-score) [9]: 0.467
glycan array binding signal (z-score) [46]: -0.069
glycan array binding signal (z-score) [47]: -0.156
glycan array binding signal (z-score) [48]: -0.396
glycan array binding signal (z-score) [24]: -0.395
glycan array binding signal (z-score) [25]: 8.07
glycan array binding signal (z-score) [49]: -0.378
glycan array binding signal (z-score) [50]: 5.86
glycan array binding signal (z-score) [51]: -0.404
glycan array binding signal (z-score) [52]: -0.502
